RPL19A-GFP yeast – RPL19A-GFP expression modulators in yeast, primary screen, cell-based, S. cerevisiae, multiplex flow cytometry, MLPCN; S. cerevisiae RPL19A-GFP strain, 3 h; hits give low values; percent response vs DMSO, % at 10 µM; AID 2025, 2009; 0.3% of 330,000 active;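 active = percent response vs DMSO below 50%; inconclusive = fewer than 70 events counted for the yeast strain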;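 also: median channel GFP fluorescence of the barcoded RPL19A-GFP strain; ratio of sample median GFP to plate DMSO average so 100% = DMSO; lower means less RPL19A-GFP as with rapamycin TOR inhibition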
CIT2-GFP yeast – modulators of CIT2-GFP expression in yeast, primary screen, S. cerevisiae, GFP fusion, multiplex flow cytometry, MLPCN library; S. cerevisiae CIT2-GFP strain, 3 h; 100 means same as DMSO wells; GFP response vs DMSO, % at 10 µM; 0.065% of 320,000 active; AID 2029, 2009;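 active = GFP response relative to DMSO above a set limit, near the screen mean plus 3 SD, cut at about 150% in these data; inconclusive = Fewer than 70 cells measured for a yeast strain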;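 also: ratio of well median GFP fluorescence to mean of DMSO wells on the plate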
MEP2 TOR yeast – modulators of MEP2-GFP levels in yeast, primary screen, S. cerevisiae, multiplex flow cytometry, MLPCN library. 0.51% of 330,000 active. S. cerevisiae MEP2-GFP strain, 3 h; 100% = DMSO control level. GFP response vs DMSO, % at 10 µM;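 active = GFP response versus DMSO above a set limit, roughly screen mean plus 3 SD, cut at about 180% in these data; inconclusive = fewer than 70 cells counted for a yeast strain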;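 also: median GFP fluorescence of the barcode-gated MEP2-GFP cells per well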
LAP4-GFP MLPCN – modulators of LAP4-GFP expression in yeast, primary screen, S. cerevisiae, multiplex flow cytometry, MLPCN library; 3 h; median GFP as percent of DMSO wells; GFP response vs DMSO, % at 10 µM; 0.34% of 320,000 active; AID 2023, 2009;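 active = GFP response vs DMSO above a set limit, about the screen mean plus 3 SD, cut at about 150% in these data; inconclusive = under 70 cell events counted for the yeast strain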
AGP1 TOR yeast – modulators of AGP1-GFP expression in yeast TOR pathway, primary screen, cell-based, multiplex flow cytometry, S. cerevisiae, MLPCN library; 3 h; GFP as percent of DMSO wells; GFP response vs DMSO, % at 10 µM; 0.02% of 320,000 active;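 active = GFP response relative to DMSO above a set limit, near screen average plus 3 SD, cut at about 150% in these data; inconclusive = fewer than 70 cells counted for the yeast strain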;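 also: median GFP channel fluorescence of the gated AGP1 strain per well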
* marks the source's active call; other numbers are inactive results; [ ] = dose if it differs, or a comment. Compounds with a hit are over-represented: about 0.92% of the library has one in this group of screens.

Screening CC(C)OCCCn1c(=N)c(C(N)=S)cc2c(=O)n3ccccc3nc21 returned RPL19A-GFP yeast 48*[may fluoresce violet], CIT2-GFP yeast inconclusive, MEP2 TOR yeast 633*[may fluoresce violet], LAP4-GFP MLPCN 91 and AGP1 TOR yeast 35.
`CCOC(=O)CNC(=O)Cn1cnc2c(nnn2-c2ccc(OC)cc2)c1=O` gave RPL19A-GFP yeast 101, CIT2-GFP yeast 103, MEP2 TOR yeast 105, LAP4-GFP MLPCN 102 and AGP1 TOR yeast 106.
For CSc1ncc(Cl)c(C(=O)Nc2cccc(Cl)c2)n1 the results were RPL19A-GFP yeast 99, CIT2-GFP yeast 104, MEP2 TOR yeast 98, LAP4-GFP MLPCN 96 and AGP1 TOR yeast 95.
O=C(Cc1ccc(-c2ccccc2)cc1)OCC(=O)N1CCCC1=O was read as RPL19A-GFP yeast 92, CIT2-GFP yeast 79, MEP2 TOR yeast 95, LAP4-GFP MLPCN 163* and AGP1 TOR yeast 87.
Screening Cc1ccccc1NC(=O)NC1(C(=O)N2CCN(C)CC2)CCCCC1 returned RPL19A-GFP yeast 45*[may fluoresce violet], CIT2-GFP yeast inconclusive, MEP2 TOR yeast 282*[may fluoresce violet], LAP4-GFP MLPCN 91 and AGP1 TOR yeast inconclusive.
`Cc1ccc2occ(C(c3nnnn3C3CCCC3)N3CCN(C(=O)c4ccco4)CC3)c(=O)c2c1` (configuration not stated) gave RPL19A-GFP yeast 98, CIT2-GFP yeast 90, MEP2 TOR yeast 95, LAP4-GFP MLPCN 98 and AGP1 TOR yeast 91.
CCc1nnc(NC(=O)c2ccc(S(=O)(=O)N(C)Cc3ccccc3)cc2)o1 was read as RPL19A-GFP yeast 92, CIT2-GFP yeast 95, MEP2 TOR yeast 113, LAP4-GFP MLPCN 186* and AGP1 TOR yeast 101.
Screening O=C(Nc1ccc(S(=O)(=O)N2CCCC2)cc1)c1ccc(CN2CCOCC2)cc1 returned RPL19A-GFP yeast 58, CIT2-GFP yeast inconclusive, MEP2 TOR yeast 483*[may fluoresce violet], LAP4-GFP MLPCN 105 and AGP1 TOR yeast 19.
`CC(C)(CC(=O)O)CC(=O)Nc1ccccc1Oc1ccccc1` gave RPL19A-GFP yeast 41*[may fluoresce violet], CIT2-GFP yeast inconclusive, MEP2 TOR yeast 249*[may fluoresce violet], LAP4-GFP MLPCN 56 and AGP1 TOR yeast inconclusive.
CCOC(=O)N1CCC(NC(=O)C(NS(=O)(=O)c2cccc3nsnc23)c2ccccc2)CC1 (configuration not stated) was read as RPL19A-GFP yeast 38*[may fluoresce violet], CIT2-GFP yeast inconclusive, MEP2 TOR yeast 95, LAP4-GFP MLPCN 129 and AGP1 TOR yeast inconclusive.
For CN1CCN(S(=O)(=O)c2ccc(N(C)Cc3ccc(C(F)(F)F)cc3)c([N+](=O)[O-])c2)CC1 the results were RPL19A-GFP yeast 94, CIT2-GFP yeast 94, MEP2 TOR yeast 100, LAP4-GFP MLPCN 93 and AGP1 TOR yeast 92.
For CC(NC(=O)c1sc2ccccc2c1Cl)C1CCCO1 (configuration not stated) the results were RPL19A-GFP yeast 98, CIT2-GFP yeast 98, MEP2 TOR yeast 111, LAP4-GFP MLPCN 109 and AGP1 TOR yeast 96.
For Brc1ccc(N=C/C=C/C=C/Nc2ccc(Br)cc2)cc1 the results were RPL19A-GFP yeast 152, CIT2-GFP yeast 367*[may fluoresce green], MEP2 TOR yeast 430*[may fluoresce green], LAP4-GFP MLPCN 413*[may fluoresce green] and AGP1 TOR yeast 135.
Screening O=C(O)c1cc(S(=O)(=O)NCC2CCCO2)ccc1Cl (configuration not stated) returned RPL19A-GFP yeast 103, CIT2-GFP yeast 105, MEP2 TOR yeast 102, LAP4-GFP MLPCN 100 and AGP1 TOR yeast 103.
`O=C1/C(=C/c2ccncc2)SC(=S)N1C1CCCCC1` gave RPL19A-GFP yeast 96, CIT2-GFP yeast 83, MEP2 TOR yeast 102, LAP4-GFP MLPCN 112 and AGP1 TOR yeast 96.
Cc1cc(C)nc(NS(=O)(=O)c2ccc(NC(=O)c3cc(=O)c4ccccc4o3)cc2)n1 was read as RPL19A-GFP yeast 99, CIT2-GFP yeast 103, MEP2 TOR yeast 98, LAP4-GFP MLPCN 101 and AGP1 TOR yeast 103.
For O=C(Nc1ccc(S(=O)(=O)N2CCCC2)cc1)c1ccc(Br)o1 the results were RPL19A-GFP yeast 98, CIT2-GFP yeast 107, MEP2 TOR yeast 106, LAP4-GFP MLPCN 102 and AGP1 TOR yeast 95.

Source: PubChem BioAssay
